Among the data in PubChem BioAssay (EPA / NIEHS) are AC50 and outcome values, retold here.

Activity calls are given as the source filed them. Rule for the calls: active = hit-call score of the fitted dose curve at least 0.9, where 1 is the maximum; inactive = score below 0.9.

The first assay is described as follows: CCTE_Mundy_HCI_Cortical_Synap_Neur_Matur_NeuriteSpotCountPerNeuriteLength: CCTE's Synaptogenesis and Neurite Maturation Assay in rat cortical cells for Neurite Spot Count per Neurite Length, Mundy Lab (AID 2284210). The essentials: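 Read-out: synaptophysin puncta counted along MAP2-stained neurites, normalised to neurite length, by automated high-content imaging. Rat cortical cells; AraC DIV 5; chemical dosing DIV 7; termination DIV 12. DMSO baseline.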
For the compound `OC(Cc1ccccc1Cl)(Cn1[nH]cnc1=S)C1(Cl)CC1` (centres undefined), the AC50 (in general, the concentration at which the activity in the assay is half-maximal) is 80.4 µM (active).
Take `Cc1ccccc1OP(=O)(Oc1ccccc1C)Oc1ccccc1C`: the compound was classed as inactive.
With `CNC(=O)CSP(=O)(OC)OC`, the result was inactive.
Consider `CC1(C)[C@H](C(=O)O[C@H](C#N)c2cccc(Oc3ccccc3)c2)[C@@H]1/C=C(\Cl)C(F)(F)F`, for which the AC50 is 4.59 µM (active).
`CCOCn1c(-c2ccc(Cl)cc2)c(C#N)c(Br)c1C(F)(F)F`: the concentration at half-maximal activity (AC50) is 22.7 µM (active).
On to `Cc1cc(C(F)(C(F)(F)F)C(F)(F)F)ccc1NC(=O)c1cccc(I)c1C(=O)NC(C)(C)CS(C)(=O)=O`, for which the compound was called inactive.
Regarding `CC(C)[C@@H](Nc1ccc(C(F)(F)F)cc1Cl)C(=O)OC(C#N)c1cccc(Oc2ccccc2)c1` (some centres undefined), the result was inactive.
Same read-out and setting: the same measure for `CS(=O)(=O)c1ccc(C(=O)C2C(=O)CCCC2=O)c(Cl)c1COCC(F)(F)F`: “inactive”.
The same measure, in the same setting: the same measure for `NC(=O)c1ccc(N)nc1`: “inactive”.

A further assay can be described thus: CCTE_Mundy_HCI_Cortical_Synap_Neur_Matur_BPCount: CCTE's Synaptogenesis and Neurite Maturation Assay in rat cortical cells for Branch Point Count, Mundy Lab (AID 2284211). The essentials: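 In this multiplexed morphology assay, cortical cells from rat receive chemicals at DIV 7 and are fixed at DIV 12, then immunostained and imaged; branch points are counted, with DMSO as baseline.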
As for `OC(Cc1ccccc1Cl)(Cn1[nH]cnc1=S)C1(Cl)CC1` (centres undefined), the AC50 is 50 µM (active).
Regarding `Cc1ccccc1OP(=O)(Oc1ccccc1C)Oc1ccccc1C`, the AC50 was 26.4 µM (active).
For `CNC(=O)CSP(=O)(OC)OC`, the call was inactive.
`CC1(C)[C@H](C(=O)O[C@H](C#N)c2cccc(Oc3ccccc3)c2)[C@@H]1/C=C(\Cl)C(F)(F)F`: the AC50 was 2.28 µM (active).
As to `CCOCn1c(-c2ccc(Cl)cc2)c(C#N)c(Br)c1C(F)(F)F`, the AC50 is 13.1 µM (active).
Take `Cc1cc(C(F)(C(F)(F)F)C(F)(F)F)ccc1NC(=O)c1cccc(I)c1C(=O)NC(C)(C)CS(C)(=O)=O`: the outcome was inactive.
Regarding `CC(C)[C@@H](Nc1ccc(C(F)(F)F)cc1Cl)C(=O)OC(C#N)c1cccc(Oc2ccccc2)c1` (some centres undefined), the call was inactive.
Turning to `CS(=O)(=O)c1ccc(C(=O)C2C(=O)CCCC2=O)c(Cl)c1COCC(F)(F)F`, the compound was classed as inactive.
For `NC(=O)c1ccc(N)nc1`, the AC50 is 9.07 µM (active).

A short description of a further assay: CCTE_Mundy_HCI_Cortical_NOG_NeuriteCount: CCTE's Neurite Outgrowth Assay in rat cortical cells for Neurite Count, Mundy Lab (AID 2284212).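 Note: cells fixed about two days after chemical exposure began.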 A digest of the protocol:
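Rat cortical primary cells; compound added 2 h post-plating, 1/10 dilution of working solution. Anti-betaIII-tubulin/AF488 ICC; ArrayScan neurite count vs DMSO.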
With `OC(Cc1ccccc1Cl)(Cn1[nH]cnc1=S)C1(Cl)CC1` (centres undefined), the result was inactive.
For the compound `Cc1ccccc1OP(=O)(Oc1ccccc1C)Oc1ccccc1C`, the AC50 was 19.2 µM (active).
Consider `CNC(=O)CSP(=O)(OC)OC`, for which the call was inactive.
As to `CC1(C)[C@H](C(=O)O[C@H](C#N)c2cccc(Oc3ccccc3)c2)[C@@H]1/C=C(\Cl)C(F)(F)F`, the AC50 is 19.9 µM (active).
The same measure, in the same setting: in the case of `CCOCn1c(-c2ccc(Cl)cc2)c(C#N)c(Br)c1C(F)(F)F` it was 23.2 µM (active).
As to `Cc1cc(C(F)(C(F)(F)F)C(F)(F)F)ccc1NC(=O)c1cccc(I)c1C(=O)NC(C)(C)CS(C)(=O)=O`, the call was inactive.
On to `CC(C)[C@@H](Nc1ccc(C(F)(F)F)cc1Cl)C(=O)OC(C#N)c1cccc(Oc2ccccc2)c1` (some centres undefined), for which the call was inactive.
Still for that read-out and setting: in the case of `CS(=O)(=O)c1ccc(C(=O)C2C(=O)CCCC2=O)c(Cl)c1COCC(F)(F)F` it was “inactive”.
With `NC(=O)c1ccc(N)nc1`, the AC50 was 14.5 µM (active).

The next assay can be described thus: CCTE_Mundy_HCI_Cortical_NOG_NeuriteLength: CCTE's Neurite Outgrowth Assay in rat cortical cells for Neurite Length, Mundy Lab (AID 2284213).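 For AC50: neurites imaged about 48 to 50 h after chemical exposure began.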 The essentials:
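First, rat primary cortical cells were plated and, 2 h later, given test chemical as a 1/10 dilution. Finally, βIII-tubulin immunostaining enabled automated imaging of neurite length.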
In the case of `OC(Cc1ccccc1Cl)(Cn1[nH]cnc1=S)C1(Cl)CC1` (centres undefined), the call was inactive.
As for `Cc1ccccc1OP(=O)(Oc1ccccc1C)Oc1ccccc1C`, the AC50 is 19.6 µM (active).
Turning to `CNC(=O)CSP(=O)(OC)OC`, the compound was classed as inactive.
With `CC1(C)[C@H](C(=O)O[C@H](C#N)c2cccc(Oc3ccccc3)c2)[C@@H]1/C=C(\Cl)C(F)(F)F`, the AC50 was 19.5 µM (active).
On to `CCOCn1c(-c2ccc(Cl)cc2)c(C#N)c(Br)c1C(F)(F)F`, for which the AC50 was 22.4 µM (active).
Consider `Cc1cc(C(F)(C(F)(F)F)C(F)(F)F)ccc1NC(=O)c1cccc(I)c1C(=O)NC(C)(C)CS(C)(=O)=O`, for which the outcome was inactive.
Same read-out and setting: in the case of `CC(C)[C@@H](Nc1ccc(C(F)(F)F)cc1Cl)C(=O)OC(C#N)c1cccc(Oc2ccccc2)c1` (some centres undefined) it was “inactive”; in that of `CS(=O)(=O)c1ccc(C(=O)C2C(=O)CCCC2=O)c(Cl)c1COCC(F)(F)F`, “inactive”.
As for `NC(=O)c1ccc(N)nc1`, the AC50 is 14 µM (active).

A short description of another assay: CCTE_Mundy_HCI_Cortical_Synap_Neur_Matur_NeuriteLength: CCTE's Synaptogenesis and Neurite Maturation Assay in rat cortical cells for Neurite Length, Mundy Lab (AID 2284214). The essentials: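 DMSO-normalised neurite length, from high-content imaging of anti-MAP2-stained rat cortical cells fixed at DIV 12. Glia were suppressed with AraC (DIV 5) before chemical exposure from DIV 7.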
Regarding `OC(Cc1ccccc1Cl)(Cn1[nH]cnc1=S)C1(Cl)CC1` (centres undefined), the AC50 is 42.7 µM (active).
The same measure, in the same setting: in the case of `Cc1ccccc1OP(=O)(Oc1ccccc1C)Oc1ccccc1C` it was 3.54 µM (active).
Turning to `CNC(=O)CSP(=O)(OC)OC`, the compound was classed as inactive.
Turning to `CC1(C)[C@H](C(=O)O[C@H](C#N)c2cccc(Oc3ccccc3)c2)[C@@H]1/C=C(\Cl)C(F)(F)F`, the AC50 is 2.35 µM (active).
The same measure, in the same setting: the same measure for `CCOCn1c(-c2ccc(Cl)cc2)c(C#N)c(Br)c1C(F)(F)F`: 15.5 µM (active).
Consider `Cc1cc(C(F)(C(F)(F)F)C(F)(F)F)ccc1NC(=O)c1cccc(I)c1C(=O)NC(C)(C)CS(C)(=O)=O`, for which the call was inactive.
The same measure, in the same setting: the same measure for `CC(C)[C@@H](Nc1ccc(C(F)(F)F)cc1Cl)C(=O)OC(C#N)c1cccc(Oc2ccccc2)c1` (some centres undefined): “inactive”.
`CS(=O)(=O)c1ccc(C(=O)C2C(=O)CCCC2=O)c(Cl)c1COCC(F)(F)F`: the result was inactive.
In the case of `NC(=O)c1ccc(N)nc1`, the AC50 was 9.47 µM (active).

Another assay is described as follows: CCTE_Mundy_HCI_Cortical_Synap_Neur_Matur_NeuriteSpotCountPerNeuron: CCTE's Synaptogenesis and Neurite Maturation Assay in rat cortical cells for Neurite Spot Count per Neuron Count, Mundy Lab (AID 2284215). A digest of the protocol: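 Rat primary cortical cultures given AraC at DIV 5, dosed from DIV 7 to DIV 12 with media change. Fixed, stained for MAP2, synaptophysin and Hoechst; neurite-associated synaptophysin puncta per neuron quantified by high-content imaging versus DMSO.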
Regarding `OC(Cc1ccccc1Cl)(Cn1[nH]cnc1=S)C1(Cl)CC1` (centres undefined), the AC50 was 50 µM (active).
Turning to `Cc1ccccc1OP(=O)(Oc1ccccc1C)Oc1ccccc1C`, the AC50 was 3.81 µM (active).
On to `CNC(=O)CSP(=O)(OC)OC`, for which the call was inactive.
Consider `CC1(C)[C@H](C(=O)O[C@H](C#N)c2cccc(Oc3ccccc3)c2)[C@@H]1/C=C(\Cl)C(F)(F)F`, for which the AC50 was 2.16 µM (active).
As for `CCOCn1c(-c2ccc(Cl)cc2)c(C#N)c(Br)c1C(F)(F)F`, the AC50 is 13.5 µM (active).
As for `Cc1cc(C(F)(C(F)(F)F)C(F)(F)F)ccc1NC(=O)c1cccc(I)c1C(=O)NC(C)(C)CS(C)(=O)=O`, the call was inactive.
For `CC(C)[C@@H](Nc1ccc(C(F)(F)F)cc1Cl)C(=O)OC(C#N)c1cccc(Oc2ccccc2)c1` (some centres undefined), the concentration at half-maximal activity (AC50) is 4.59 µM (active).
Consider `CS(=O)(=O)c1ccc(C(=O)C2C(=O)CCCC2=O)c(Cl)c1COCC(F)(F)F`, for which the compound was classed as inactive.
Regarding `NC(=O)c1ccc(N)nc1`, the AC50 was 9.32 µM (active).
